# Assay outcomes (PubChem)
# FEN1 inhibitor: blocks human flap endonuclease 1. P39748. Recombinant FEN1 flap cleavage, fluorescence, 15 min. Potency, µM (highest dose often 114 µM), without a hit: at the top dose activity change, negative = inhibition, hits mostly inhibitors. 0.35% of 390,000 active; note: % is set by controls: 0 for no effect and ±100 for the full control effect; nearly all actives have a fitted effect of over 65% in size
#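 FEN1 at 10 nM preincubated with compounds 15 min at room temperature, then flap DNA substrate added at 50 nM final. Signal read at 0 and 15 min; concentration-response fitted with four-parameter Hill equation.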
# Pol eta inh: DNA polymerase eta (human) inhibition; Q9Y253; recombinant Pol eta, fluorescent DNA replication assay; Potency, µM (series often up to 114 µM), without a hit: at the highest dose activity change, negative = inhibition, usual class: inhibitors; 1.2% of 390,000 active; AID 588591; note: % is set by controls: 0 for no effect and ±100 for the full control effect
#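 Pol eta at 10 nM preincubated with compounds 15 min at room temperature; reaction started with fluorescent substrate (50 nM final) and read kinetically at 0 and 10 min.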
# POLI inh: inhibitors of human DNA polymerase iota; Pol iota fluorescent replication assay, 10 min; Potency, µM (top dose mostly 115 µM), inactives show at the top dose activity, negative = inhibition, most hits filed as inhibitors; 1% of 390,000 active; AID 588590
#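 Pol iota at 10 nM preincubated 15 min with compounds at room temperature; reaction started with fluorescent substrate, 50 nM final. Fluorescence read kinetically at 0 and 10 min; buffer-only wells as negative control.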
# POLK inh: blocks human DNA polymerase kappa activity; Potency, µM (top dose mostly 107 µM), for the others: top-dose activity, negative = inhibition, hits mostly inhibitors; 0.53% of 400,000 active; Q9UBT6; AID 588579; purified Pol kappa, fluorescent DNA synthesis assay, 10 min; note: % is set by controls: 0 for no effect and ±100 for the full control effect
#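 10 nM Pol kappa preincubated 15 min at room temperature with compounds, then reaction started with substrate at 50 nM final. Fluorescence read kinetically at 0 and 10 min; buffer-only wells served as negative control.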
# WRN inhibitor: inhibitors of human WRN helicase; Q14191; WRN helicase unwinding, fluorescent forked duplex, kinetic; Potency, µM (doses to about 114 µM), without a hit: at the top dose activity change, negative = inhibition, actives largely listed as inhibitors; 0.46% of 360,000 active; note: % is set by controls: 0 for no effect and ±100 for the full control effect; nearly all actives have a fitted effect of over 55% in size
# Target sequence (Q14191 whole entry, looked up): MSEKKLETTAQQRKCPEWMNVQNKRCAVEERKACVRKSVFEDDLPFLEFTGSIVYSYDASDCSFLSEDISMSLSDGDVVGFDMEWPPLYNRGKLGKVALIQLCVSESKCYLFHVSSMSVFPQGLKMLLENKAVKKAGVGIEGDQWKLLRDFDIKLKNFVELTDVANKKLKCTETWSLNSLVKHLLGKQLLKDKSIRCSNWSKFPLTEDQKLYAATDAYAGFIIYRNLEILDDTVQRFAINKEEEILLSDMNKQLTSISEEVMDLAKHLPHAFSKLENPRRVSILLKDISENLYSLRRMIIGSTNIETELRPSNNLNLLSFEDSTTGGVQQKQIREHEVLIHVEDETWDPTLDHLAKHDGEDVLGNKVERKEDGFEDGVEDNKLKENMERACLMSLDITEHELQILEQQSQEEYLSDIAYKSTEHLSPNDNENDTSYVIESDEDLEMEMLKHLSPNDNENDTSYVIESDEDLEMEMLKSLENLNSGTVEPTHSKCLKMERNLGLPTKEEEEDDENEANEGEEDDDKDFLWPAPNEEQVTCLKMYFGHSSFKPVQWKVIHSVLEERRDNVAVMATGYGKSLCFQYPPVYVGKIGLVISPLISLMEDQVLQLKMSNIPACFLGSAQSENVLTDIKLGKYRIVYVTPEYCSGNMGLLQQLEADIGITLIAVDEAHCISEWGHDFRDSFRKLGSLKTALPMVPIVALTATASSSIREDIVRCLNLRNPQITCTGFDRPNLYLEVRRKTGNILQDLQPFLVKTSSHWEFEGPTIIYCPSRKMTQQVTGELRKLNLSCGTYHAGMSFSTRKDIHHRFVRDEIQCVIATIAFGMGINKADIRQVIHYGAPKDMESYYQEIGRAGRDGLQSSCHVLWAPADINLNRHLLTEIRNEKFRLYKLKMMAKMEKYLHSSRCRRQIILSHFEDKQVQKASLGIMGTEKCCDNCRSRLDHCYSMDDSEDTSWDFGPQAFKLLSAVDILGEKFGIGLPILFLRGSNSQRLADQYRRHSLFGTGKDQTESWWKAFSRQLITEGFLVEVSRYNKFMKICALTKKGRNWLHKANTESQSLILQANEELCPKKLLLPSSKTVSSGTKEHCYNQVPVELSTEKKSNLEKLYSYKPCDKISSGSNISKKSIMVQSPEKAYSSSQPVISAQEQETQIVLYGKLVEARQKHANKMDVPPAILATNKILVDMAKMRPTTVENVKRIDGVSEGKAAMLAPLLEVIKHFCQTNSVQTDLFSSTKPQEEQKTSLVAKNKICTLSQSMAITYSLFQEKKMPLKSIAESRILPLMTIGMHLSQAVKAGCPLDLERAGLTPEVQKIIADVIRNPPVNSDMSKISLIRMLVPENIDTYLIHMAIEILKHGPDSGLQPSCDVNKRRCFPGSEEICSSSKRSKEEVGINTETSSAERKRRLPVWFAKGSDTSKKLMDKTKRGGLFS
#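 WRN at 20 nM final preincubated with compound 15 min at room temperature; reaction started with 100 nM fluorophore/quencher forked duplex oligonucleotide and 2 mM ATP final. Unwinding followed kinetically by red fluorescence (ex 525, em 598 nm).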
# POLB inh: blocks human DNA polymerase beta activity. P06746. Pol beta primer extension/strand displacement, fluorescence kinetic. Potency, µM (titrated, usually from 114 µM), for the others: at the highest dose activity change, negative = inhibition, hits mostly inhibitors. 1.3% of 340,000 active. AID 485314; note: % is set by controls: 0 for no effect and ±100 for the full control effect
#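 Preincubation: enzyme (10 nM) with compound, 15 min, RT. Reaction: substrate added to 50 nM final. Reads: 0 and 10 min. Analysis: normalized, Hill fit.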
# * marks the source's active call; other numbers are inactive results; ? = inconclusive; · = no result given; ! = a repeat was not active; [ ] = remark or other dose. An excerpt weighted towards active compounds, which were near 2.4% of everything screened. Calls come from the whole dose curve; as a rule, active = well fitted curve in the direction sought with a large enough effect; inconclusive = small, poorly fitted or top-dose-only effect, or another doubt; inactive = no such curve, though single readings can be large; an effect the other way counts as inactive or inconclusive. Potency is the fitted concentration of half-maximal effect.
SMILES,FEN1 inhibitor,Pol eta inh,POLI inh,POLK inh,WRN inhibitor,POLB inh
COc1cc(OC)c(OC)cc1/C=c1\[nH]c(=O)/c(=C/c2cc(OC)c(OC)cc2OC)[nH]c1=O,-5%,·,11%,12%,·,·
Cc1cc(C)cc(-n2nnc(-c3nc(-c4ccccc4F)no3)c2C)c1,2%,4%,7%,0%,·,-1%
Cn1c(=O)c(C(=O)COC(=O)c2cc(-c3ccco3)nc3ccccc23)c(N)n(CC2CC2)c1=O,·,·,·,·,·,10µM*
O=C1NC(=S)N(C(=O)c2ccc(F)cc2)/C1=C/c1cccnc1,-7%,-10%,?,-9%,?,?
Cc1[nH]n(-c2ncc(-c3ccc(Cl)cc3)s2)c(=O)c1C(c1ccc(Cl)cc1)C(C#N)C#N (stereo not drawn),-30%,32µM*,-28%,?,?,18µM*
O=C(NCc1ccc2c(c1)OCO2)c1ccc(C2SCC(=O)N2Cc2ccco2)cc1 (stereo not drawn),13%,79µM*,?,-34%,?,-27%
O=C(O)[C@@H]1[C@H]2C[C@H]3c4[nH]c5ccccc5c4CCN3C[C@@H]2CC[C@@H]1O,?,79µM*,?,?,10%,·
Cc1nn(-c2cccc(C(F)(F)F)c2)c(Cl)c1/C=N/Nc1cccc(C(=O)O)c1,-13%,-9%,0%,1%,-6%,56µM*
CC(=O)Nc1ccc(NC(=O)CSc2cn(CC(=O)N3CCOCC3)c3ccccc23)cc1,4%,-5%,0%,1%,-6%,100µM*
N#Cc1ccsc1NC(=O)CSc1nnnn1-c1ccc(O)cc1,-23%,50µM*,?,0%,?,?
C=CCn1c(SCC#N)nc2cc(Cl)ccc2c1=O,-18%,·,34%,3%,·,·
O=C1/C(=C\c2ccco2)SC(=S)N1c1ccccc1,-4%,?,?,-25%,-21%,28µM*
CCOC(=O)C1CCN(C(=O)CCc2nnc3ccc(NCc4ccco4)nn23)CC1,5%,45µM*,?,-31%,1%[11.6 µM],3%
CC(=O)OCC1OC(n2cc(F)c(=O)[nH]c2=O)C(OC(C)=O)C1OC(C)=O (stereo not drawn),-3%,-17%,2%,-18%,1%,·
COc1ccc(Cn2nnnc2C(c2ccccc2)N2CCN(c3ccccc3)CC2)cc1 (stereo not drawn),-14%,·,0%,-3%,·,·
Cc1ccc(CN(Cc2ccco2)C(=O)c2ccccc2Cl)o1,4%,-18%,24%,3%,·,11%
N[C@H](Cn1ccc(=O)n(Cc2ccccc2C(=O)O)c1=O)C(=O)O,·,·,·,-7%[19.4 µM],·,·
CCN(CC)CCN(C(=O)/C=C/c1cccs1)c1nc2ccc(Cl)cc2s1,21%,-4%,10%,-29%,-8%,8%
Cc1ccc(N(CC(=O)N2CCN(c3cccc(C)c3C)CC2)S(=O)(=O)c2c(C)nn(C)c2C)cc1,-10%,-21%,?,-15%,·,-3%
CC(O)COCC1OC2OC3C(COCC(C)O)OC(OC4C(COCC(C)O)OC(OC5C(COCC(C)O)OC(OC6C(COCC(C)O)OC(OC7C(COCC(C)O)OC(OC8C(COCC(C)O)OC(OC1C(OCC(C)O)C2OCC(C)O)C(OCC(C)O)C8OCC(C)O)C(OCC(C)O)C7OCC(C)O)C(OCC(C)O)C6OCC(C)O)C(OCC(C)O)C5OCC(C)O)C(OCC(C)O)C4OCC(C)O)C(OCC(C)O)C3OCC(C)O (stereo not drawn),15%,·,2%,1%,·,·
CC(=O)Oc1ccc2cc(-c3nc4c(s3)CCc3ccccc3-4)c(=O)oc2c1,-3%,·,51%,-4%,·,·
N#CCCn1c(=O)c(-c2ccc(F)cc2)nc2cnc(N3CCNCC3)nc21,·,·,·,0%[60.1 µM],·,·
CC(C)CCNC(=O)C1CCCN(S(=O)(=O)c2ccc3c(c2)CC(C)N3C(=O)C2CC2)C1 (stereo not drawn),8%,-17%,-10%,16%,3%,-5%
O=C(O)c1cccnc1SCC(=O)N1CCCc2ccccc21,-14%,20µM*,?,-38%,-6%[11.6 µM],?
Cc1ccc(S(=O)(=O)N2CCCc3cc(NC(=O)c4ccc(C(C)(C)C)cc4)ccc32)cc1,42%,-15%,8%,-5%[60.1 µM],·,3%
SMILES,FEN1 inhibitor,Pol eta inh,POLI inh,POLK inh,WRN inhibitor,POLB inh
CCC(C)Nc1ccc(NC(C)CC)cc1 (stereo not drawn),-15%,-12%,4%,2.5µM*!,-1%,·
COc1ccc(CCNC(=O)c2csc3c2CCCCC3)c(OC)c1,19%,-8%,7%,-10%,·,-13%
O=C(CCCN1C(=O)/C(=C\c2ccco2)SC1=S)Nc1ccc2ccccc2c1,-4%,?,215%,-13%,0%,20µM*
CCOc1ccc(CNC(=O)c2cc3c(=O)n(Cc4cccs4)ccc3nc2C)cc1,1%,16%,?,12%,·,13µM*
NC(=S)NNc1cccc2cccnc12,-30%,2%,11µM*,-16%,?,-11%
Fc1ccc(/C=C/c2ccc3ccccc3n2)cc1,-7%,·,-4%,?,·,·
Clc1ccc(CSc2nnc(-c3cccnc3)n2Cc2ccco2)c(Cl)c1,0%,?,-7%,-23%,-9%,50µM*
Cc1cc(S(=O)(=O)C(CNC(=O)COc2ccccc2)c2cccs2)ccc1F (stereo not drawn),-17%,7%,-20%,-2%[60.1 µM],·,2%
O=C(N/N=C/c1ccccc1)c1ccc(NC(=O)c2ccc(F)cc2)cc1,6%,-14%,131%,0%,0%,-2%
